About 83,000 compounds went through this panel and 20% of them were active in at least one assay; those are over-represented in the sample as a whole.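 How to read the values: 0–100, growth inhibition (40 = 60% inhibited); 0, no net growth; -100 to 0, cell death (-40 = 40% of starting cells died; -100 = all dead).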 Unmarked numbers belong to inactive results. Calls of active or inactive are those of the source. The calls were made as follows: active = growth percent below 10; inactive = the rest.
Tests used:
Test in all cases: NCI-60 one-dose screen, 48 h (100 = growth as untreated, 0 = no growth, -100 = all killed)
Conditions in all cases: 10 µM unless noted
T-47D breast = tested on: T-47D breast
BT-549 breast = tested on: BT-549 breast
MDA-MB-435 melanoma = tested on: MDA-MB-435 melanoma
SW-620 colon = tested on: SW-620 colon
MCF7 breast = tested on: MCF7 breast
HCT-116 colon = tested on: HCT-116 colon
HCC-2998 colon = tested on: HCC-2998 colon
KM12 colon = tested on: KM12 colon

| SMILES | growth (T-47D breast) | growth (BT-549 breast) | growth (MDA-MB-435 melanoma) | growth (SW-620 colon) | growth (MCF7 breast) | growth (HCT-116 colon) | growth (HCC-2998 colon) | growth (KM12 colon) |
| --- | --- | --- | --- | --- | --- | --- | --- | --- |
| Cc1ccc(NC(=O)c2cccc(CN3CCN(C)CC3)c2)cc1Oc1ccc(-c2[nH]nc3ncnc(N)c23)cc1 | 82.6% | 95.8% | 56.3% | 48.6% | 41.4% | 57.4% | 99.4% | – |
| CCNC(=O)Oc1ccc(/C(=C(/C)c2ccccc2)c2ccc(OCCN3CCCC3)cc2)cc1 | 51.8% | 70.4% | 81.6% | 80.3% | 26.9% | 38.3% | 93.4% | – |
| C#C[C@]1(O)CC[C@H]2[C@@H]3CC=C4c5sc(Nc6cccc(C)n6)nc5CC[C@]4(C)[C@H]3CC[C@@]21C | 37.7% | 23.1% | -41.5% (active) | -22.6% (active) | -41.5% (active) | 14.4% | 47.5% | – |
| CCN(CC)CCN1C(=O)c2c(c3c4cc(Br)ccc4[nH]c3c3ccc4ccccc4c23)C1=O | -34.5% (active) | 61.8% | -94.7% (active) | -61.6% (active) | -80% (active) | -80.1% (active) | -89.5% (active) | – |
| O=C1c2c(c3c4cccnc4[nH]c3c3ccc4ccccc4c23)C(=O)N1CCN1CCNCC1 | 99.2% | 102% | 89.9% | 55.9% | 27.8% | 36.6% | 81.8% | – |
| O=C(CCCCCCN1CC(=O)N2[C@@H](c3cc(F)cc(F)c3)c3[nH]c4ccccc4c3C[C@H]2C1=O)NO | 30.6% | 98.6% | 47.9% | 46.9% | 52% | 27.3% | 82.4% | – |
| CCOC(=O)c1c(NC(=O)c2ccc(F)cc2F)sc2c1CCC(=O)C2 | 81.4% | 94.2% | 98.9% | 69.7% | 93.4% | 96.5% | 107% | – |
| IP(CCCSc1n(Cc2ccc3ccccc3c2)c(-c2ccccc2)c(-c2ccccc2)[n+]1Cc1ccc2ccccc2c1)(c1ccccc1)(c1ccccc1)c1ccccc1 | 2.62% (active) | 20% | 14.9% | 45.7% | 9.71% (active) | 14.1% | 24.3% | 4.9% (active) |
| COc1ccc([C@H]2[C@H](O)C(=O)N2c2cc(OC)c(OC)c(OC)c2)cc1Cl | 69.9% | 1.85% (active) | -0.621% (active) | 17.8% | 9.61% (active) | 2.62% (active) | 13.8% | 11.3% |
| Cc1ccccc1NC1CC(=O)N(c2ccc(Cl)cc2Cl)C1=O (stereo not given) | 105% | 123% | 101% | 96.2% | 94% | 108% | 109% | 105% |
| O=C1C[C@@H](c2ccccc2)Oc2c(Cc3ccccc3O)c(O)c(Cc3cc(Cc4cc(Cc5ccccc5O)ccc4O)ccc3O)c(O)c21 | 94% | 104% | 93.8% | 99.3% | 92.2% | 96.7% | 106% | 92.8% |
| Nc1nc(-c2cccc([N+](=O)[O-])c2)c(N=Nc2ccccc2Cl)s1 | 57.9% | 71.6% | 89.5% | 54.7% | 66.6% | 32.6% | 107% | 67.4% |
| O=C(Nc1cc(F)cc2cccnc12)c1cnc(N2CCOCC2)cn1 | 23.9% | 72.4% | 90.9% | 51.3% | 2.58% (active) | 9.63% (active) | 107% | 99.1% |
| COc1ccc(C2CC(c3ccc(Nc4nc(NCCO)nc(Nc5ccc(Cl)cc5)n4)cc3)=Nc3c(N)nc(N)nc3N2)cc1 (stereo not given) | 72.1% | 77.5% | 74.9% | 41.2% | -71.8% (active) | -80.3% (active) | 93.5% | – |
| Oc1ccc(CSc2nnc(-c3ccc(Br)cc3)o2)c2cccnc12 | 28.5% | 43% | 29.3% | 17.7% | 16% | 23% | 44.9% | 19.1% |
| N#Cc1ccc(S(=O)(=O)Nc2ccc(-c3cnc(N)[nH]3)cc2)cc1 | 101% | 107% | 108% | 102% | 90.7% | 107% | 105% | – |

| SMILES | growth (T-47D breast) | growth (BT-549 breast) | growth (MDA-MB-435 melanoma) | growth (SW-620 colon) | growth (MCF7 breast) | growth (HCT-116 colon) | growth (HCC-2998 colon) | growth (KM12 colon) |
| --- | --- | --- | --- | --- | --- | --- | --- | --- |
| O=C1c2c(c3c4cccnc4[nH]c3c3ccc4ccccc4c23)C(=O)N1CCN1CCCCC1 | 46.4% | 84.4% | 69% | 41.3% | 14.5% | 36.9% | 70% | 99.6% |
| CN(C)c1ccc(/C=N/Nc2nc(N/N=C/c3ccc(N(C)C)cc3)nc(N3CCOCC3)n2)cc1 | 94.7% | 106% | 104% | 83.8% | 54.8% | 35.7% | 103% | 104% |
| O=C1CSC(=O)N1Cc1cc2ccccc2nc1Cl | 92.5% | 95.6% | 99.3% | 103% | 92.5% | 106% | 105% | 101% |
| CCN1CCN(c2cc(C(=O)Nc3nc4ccc(Oc5ccnc(C(=O)NC)c5)cc4s3)cc(C(F)(F)F)c2)CC1 | 72% | 149% | 68.6% | 77.5% | 51.9% | 57.9% | 90.3% | – |
| O=C(CSc1nnc(-c2cccs2)n1-c1ccccc1)Nc1ccc(F)cc1 | 84.7% | 99.3% | 80.8% | 97.2% | 91.9% | 86.3% | 125% | 94.1% |
| C=CCn1c(SCC(=O)Nc2cccc(C(=O)/C=C/c3ccc(C)cc3)c2)nc2ccccc2c1=O | 67.3% | 122% | 68.6% | 67.5% | 26.5% | 13.7% | 87.2% | 74.5% |
| CC(=O)Nc1cccc(-n2cnc3cc(-c4ccc(O)cc4)ccc32)c1 | 27.7% | 49.2% | -17.7% (active) | 19.4% | 31.4% | 20.8% | 79.6% | 20.6% |
| O=C(CSc1ccc(-c2nc3ccccc3[nH]2)cn1)N1CCN(c2ccccc2F)CC1 | 16.7% | 27.8% | 53.9% | 106% | 55.7% | 68.1% | 96.5% | 68.8% |
| O=C(/C=C1\C=CN(CCCCCCF)c2ccccc21)n1ccc2ccccc21 | 82% | 103% | 108% | 104% | 88.4% | 84.8% | 107% | 100% |
| C/C(=N/Nc1nc(N/N=C(/C)c2ccc([N+](=O)[O-])cc2)nc(N2CCOCC2)n1)c1ccc([N+](=O)[O-])cc1 | 54.9% | 67.3% | 85% | 95.5% | 74.1% | 70.6% | 96% | – |
| CCCCCCNC(=O)Oc1ccc(/C(=C(/C)c2ccccc2)c2ccc(OCCN(C)C)cc2)cc1 | 33.1% | 75.3% | 53% | 27.3% | 18% | 22.6% | 69.3% | 66.2% |
| CCOC(=O)/C(F)=C/C1CC1CCc1cccc(C(F)(F)F)c1 (stereo not given) | 108% | 113% | 103% | 102% | 95% | 110% | 109% | 99.1% |
| C/C=C/[C@@H]1C=C[C@@H]2C[C@H](C)CC[C@H]2[C@]1(C)/C(O)=C1/C(=O)[C@H](CO)N(C)C1=O | 74.7% | 75.2% | 74.8% | 52.5% | 68.3% | 61.4% | 57% | 47.2% |
| COc1ccc(C(=O)c2c(N)c(C#N)cn2-c2cccc(OC)c2)cc1 | 16% | 41.9% | -37.3% (active) | 9.11% (active) | 17.5% | 16.8% | 56.1% | 23.7% |
| COc1cc(O)c2c(c1)/C=C/C[C@H](O)[C@H](O)C(=O)/C=C\C[C@H](C)OC2=O | -1.9% (active) | -29.2% (active) | -15.4% (active) | -9.76% (active) | 0.782% (active) | -16.3% (active) | -41.9% (active) | 19.1% |
| c1ccc(-c2c(-c3ccccc3)[n+](Cc3ccc4ccccc4c3)c(-c3ccccc3)n2Cc2ccc3ccccc3c2)cc1 | -60.9% (active) | -87.1% (active) | -93.9% (active) | -81.7% (active) | -72.9% (active) | -74.8% (active) | -90.3% (active) | -82.9% (active) |
